In publication PMC5540273 (PLoS ONE, 2017):

The molecules below were run on T1, VEGFR2. Conditions: concentration: 1 μM, replicates: in singlicate; n = 1.
T1 construct: gene KDR
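Further: KINOMEscan kinase panel screen.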

SMILES	%Inh
CC(C)(C)c1ccc(C(=O)Nc2cn3cc(Cl)ccc3n2)cc1	12%
Cn1cncc1-c1ccc2ncnc(Nc3ccc(OCc4ccccc4)cc3)c2c1 [GW320571]	0%
O=C(Nc1n[nH]c2nc(-c3nccs3)c(Br)cc12)C1CC1 [SB-742251]	0%
CN1C(=O)C(Nc2ccc(Cl)c(C(=O)O)c2)=C(c2ccc(Cl)cc2)C1=O [SB-404290]	6%
Cc1cc(N2Cc3ccccc3C2)nc(Nc2ccc(S(=O)(=O)N3CCOCC3)cc2)n1.Cl [GSK1669917]	0%
CN(C)CCN(C)C(=O)c1cc(-c2ccncc2)c(-c2ccc(Cl)c(O)c2)o1.Cl.Cl [SB-710397]	0%
Cc1csc(-c2nc(Nc3ccncc3)c3ccccc3n2)n1 [GW869640]	36%
Cc1ccc(NC(=O)Nc2cccc(Cl)c2)cc1-c1ccc(C(=O)Nc2ccncc2)cc1 [GSK1398468]	16%
O=C(Nc1n[nH]c2cc(-c3cccc(F)c3F)ccc12)C1CC1 [SB-733894]	20%
Cl.O=C(Nc1cccc(-c2nn3ncccc3c2-c2ccnc(Nc3cccnc3)n2)c1)c1c(F)cccc1F [GSK312879]	0%
O=C(Nc1n[nH]c2nc(-c3nccs3)c(Br)cc12)C1CCCC1 [SB-742609]	0%
COc1cc(Nc2nccc(N3CCC(NC(=O)Nc4cc(C)ccc4C)C3)n2)cc(OC)c1OC (stereo not shown) [GSK1379762]	0%
COc1cc2nccc(Nc3ccc(NC(=O)c4ccc(C)cc4)c(O)c3)c2cc1OC.Cl [GW440132]	0%
O=C(Nc1ccc2c(c1)OCO2)NC1CCN(c2ccnc(Nc3ccc(F)cc3)n2)C1 (stereo not shown) [GSK1379724]	0%
O=C1NC(=O)C(N2CCc3ccccc32)=C1c1ccccc1Cl [SB-373598]	2%
Fc1cccc(COc2nnc(-c3ccc4c(c3)CCO4)o2)c1	25%
Cc1cccc(-c2nc(Nc3cccc(C(N)=O)c3)c3ccccc3n2)n1 [GW876019]	0%
Cc1c(O)cccc1Nc1ccnc2ccc(C(F)(F)F)cc12.Cl [GW466413]	0%
COc1ccc(Nc2nccc(-c3cccc(NC(=O)c4cc5cc(F)ccc5[nH]4)c3)n2)cc1 [GSK1229782]	4%
Cc1cc(NCC(c2ccccc2)c2ccccc2)nc(NCc2ccc(C(F)(F)F)cc2)n1 [GW497681]	0%

These molecules were tested on T2, VPS34. Conditions: concentration: 1 μM, replicates: in singlicate; n = 1.
T2 construct: gene PIK3C3

SMILES	%Inh
CS(=O)(=O)c1ccc(-c2c(-c3ncn[nH]3)sc(N3CCOCC3)c2C#N)cc1	86%
CCn1c(-c2cccnc2O)nc2cnccc21 [SB-736715]	0%
Cc1cc(-c2ccc3c(c2)CC[C@@H](N[C@@H](C)c2ccccc2)C3)cnc1N.Cl [GW412617]	68%
COc1ccccc1CNC(=O)c1cc(C(=O)c2ccccc2C)c[nH]1 [GSK364507]	1%
Cc1cccc(-c2nc(-c3ccc(S(C)(=O)=O)cc3)sc2-c2ccnc(NCCc3ccccc3)c2)c1	82%
CC(=O)Nc1nc2cnc(Nc3cc(NC(=O)c4cccc(CCC#N)c4)ccc3C)nc2s1	12%
Cc1cccc(-c2nc(C)cc(Nc3ccncc3)n2)n1 [GSK257997]	11%
CS(=O)(=O)c1ccc(-c2nc3n(c2-c2ccncc2)CCC3)cc1 [SKF-105942]	0%
Cl.c1ccc(-c2n[nH]cc2-c2ccnc(-c3ccc(CN4CCOCC4)cc3)c2)nc1 [GW776245]	0%
Nc1ncnc2[nH]c(-c3ccccc3)nc12 [AH5015]	0%
O=C(O)COc1ncnc2cc(-c3ccc4[nH]ncc4c3)sc12	27%
COc1cc2ncn(-c3cc(OCC4CCCO4)c(C(N)=O)s3)c2cc1OC (stereo not shown) [GSK204607]	0%
Cc1ccc(NC(=O)Nc2cc(C(C)(C)C)nn2-c2ccccc2)cc1 [GSK1014915]	0%
Cc1cccc(-c2nc(Nc3ccc4[nH]ncc4c3)c3ccccc3n2)n1 [GW857175]	0%
CC(C)(C)c1ccc(C(=O)Nc2cn3cc(Cl)ccc3n2)cc1	13%
Cn1cncc1-c1ccc2ncnc(Nc3ccc(OCc4ccccc4)cc3)c2c1 [GW320571]	23%
O=C(Nc1n[nH]c2nc(-c3nccs3)c(Br)cc12)C1CC1 [SB-742251]	0%
CN1C(=O)C(Nc2ccc(Cl)c(C(=O)O)c2)=C(c2ccc(Cl)cc2)C1=O [SB-404290]	28%

SMILES	%Inh
Cc1cc(N2Cc3ccccc3C2)nc(Nc2ccc(S(=O)(=O)N3CCOCC3)cc2)n1.Cl [GSK1669917]	0%
CN(C)CCN(C)C(=O)c1cc(-c2ccncc2)c(-c2ccc(Cl)c(O)c2)o1.Cl.Cl [SB-710397]	0%
Cc1csc(-c2nc(Nc3ccncc3)c3ccccc3n2)n1 [GW869640]	33%
Cc1ccc(NC(=O)Nc2cccc(Cl)c2)cc1-c1ccc(C(=O)Nc2ccncc2)cc1 [GSK1398468]	0%
O=C(Nc1n[nH]c2cc(-c3cccc(F)c3F)ccc12)C1CC1 [SB-733894]	0%
O=C(Nc1ccccc1)Nc1cccc(Oc2ccc3nccn3n2)c1	0%
Cl.O=C(Nc1cccc(-c2nn3ncccc3c2-c2ccnc(Nc3cccnc3)n2)c1)c1c(F)cccc1F [GSK312879]	0%
O=C(Nc1n[nH]c2nc(-c3nccs3)c(Br)cc12)C1CCCC1 [SB-742609]	0%
COc1cc(Nc2nccc(N3CCC(NC(=O)Nc4cc(C)ccc4C)C3)n2)cc(OC)c1OC (stereo not shown) [GSK1379762]	0%
COc1cc2nccc(Nc3ccc(NC(=O)c4ccc(C)cc4)c(O)c3)c2cc1OC.Cl [GW440132]	14%
O=C(Nc1ccc2c(c1)OCO2)NC1CCN(c2ccnc(Nc3ccc(F)cc3)n2)C1 (stereo not shown) [GSK1379724]	0%
O=C1NC(=O)C(N2CCc3ccccc32)=C1c1ccccc1Cl [SB-373598]	16%
Fc1cccc(COc2nnc(-c3ccc4c(c3)CCO4)o2)c1	17%
Cc1cccc(-c2nc(Nc3cccc(C(N)=O)c3)c3ccccc3n2)n1 [GW876019]	4%
Cc1c(O)cccc1Nc1ccnc2ccc(C(F)(F)F)cc12.Cl [GW466413]	0%
COc1ccc(Nc2nccc(-c3cccc(NC(=O)c4cc5cc(F)ccc5[nH]4)c3)n2)cc1 [GSK1229782]	33%
Cc1cc(NCC(c2ccccc2)c2ccccc2)nc(NCc2ccc(C(F)(F)F)cc2)n1 [GW497681]	0%
